# Screening data from PubChem.
# TDP1 cell noCPT = qHTS for Inhibitors of human tyrosyl-DNA phosphodiesterase 1 (TDP1): qHTS in cells in absence of CPT | 420,000 tested, 15% active | Potency, µM (doses to about 46.2 µM), inactives show at the top dose activity change, negative = growth inhibition, most hits filed as inhibitors | DT40 Tdp1-/- hTDP1 cells, no CPT, ATP luminescence, 48 h; also: potency is read from the fitted curve at half-maximal effect; nearly all actives have a fitted effect of over 55% in size
#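 Readout: luminescence from CellTiter-Glo after 30 min in the dark at RT. Cells: DT40 Tdp1-/- with stable hTDP1, 400/well. Exposure: compounds alone, ≥48 hr, 37 °C.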
# ELG1 DNA repair = qHTS screen for small molecules that inhibit ELG1-dependent DNA repair in human embryonic kidney (HEK293T) cells expressing luciferase-tagged ELG1 | HEK293T ELG1-luciferase reporter, luminescence, 16 h; DNA damage induced by 5-fluorouridine | Potency, µM (series often up to 46.1 µM), for inactives: at the highest dose activity change, negative = inhibition, most hits filed as inhibitors | 330,000 tested, 2.3% active | AID 504467, 2011; also: potency is read from the fitted curve at half-maximal effect; nearly all actives have a fitted effect of over 55% in size
#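 Quantitative HTS, concentration-response format. 2,000 cells/well co-treated with 5-fluorouridine and compound, 16 hr in 5% CO2 at 37 °C; ONE-Glo luminescence read after 30 min.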
# HT1080-NT tox = qHTS for induction of synthetic lethality in tumor cells producing 2HG: qHTS for the HT-1080-NT fibrosarcoma cell line | HT-1080-NT fibrosarcoma viability, CellTiter-Glo ATP luminescence, 48 h | Potency, µM (doses to about 46.1 µM), inactives show top-dose activity, negative = less viability, usual class: cytotoxic | 360,000 tested, 1.6% active;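 also: NT is the 2HG producing partner of a matched IDH1 knockdown line; potency is read from the fitted curve at half-maximal effect; 0% = DMSO-treated cells and -100% = media-only wells without cells; nearly all actives have a fitted effect of over 55% in size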
#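 Read-out is CellTiter-Glo luminescence after 10 minutes at room temperature, following 48 hours' compound treatment of HT-1080-NT cells (750 cells/well, RPMI, 5% FBS, 37 degrees C).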
# HT1080 IDH1KD tx = qHTS for induction of synthetic lethality in tumor cells producing 2HG: qHTS for the HT-1080-IDH1KD cell line; HT-1080 IDH1 knockdown viability, ATP luminescence, 48 h; Potency, µM (top dose mostly 46.1 µM), for inactives: at the highest dose activity, negative = toxicity, most hits filed as cytotoxic; 360,000 tested, 2% active; AID 686971, 2013;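 also: potency is read from the fitted curve at half-maximal effect; 0% = DMSO wells and -100% = cell-free medium wells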
#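 HT-1080-IDH1KD cells (IDH1 knocked down), 750/well in RPMI with 5% FBS, treated with compound 48 h at 37 degrees C. Viability by CellTiter-Glo luminescence, normalised to DMSO and no-cell wells; concentration-response curves classed.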
# IL1B secr inh = qHTS for Inhibitors of Inflammasome Signaling: IL-1-beta AlphaLISA Primary Screen; activity change, % at 57.5 µM; THP-1 LPS/ATP IL-1B secretion, AlphaLISA, 16 h; hits give low values; 360,000 tested, 4.7% active; in the data active = activity change below about -50%; inconclusive = mostly about -30% to -49%
#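 Secreted IL-1B measured by AlphaLISA bead assay after 16 h compound exposure of THP-1 cells; compounds (final up to 57.5 uM) added 1 h before LPS (250 ng/mL) and ATP (1.25 mM) stimulation; lower signal means less secretion.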
# TDP1 cell CPT = qHTS for Inhibitors of human tyrosyl-DNA phosphodiesterase 1 (TDP1): qHTS in cells in presence of CPT; chicken DT40 Tdp1-/-;hTDP1 cells + 20 nM CPT, ATP luminescence, 48 h; Potency, µM (top dose mostly 46.2 µM), for inactives: at the top dose activity change, negative = growth inhibition, usual class: inhibitors; 420,000 tested, 12% active; also: potency is read from the fitted curve at half-maximal effect; nearly all actives have a fitted effect of over 55% in size
#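 Chicken DT40 Tdp1-/- cells complemented with human TDP1, 400 cells/well, exposed to compounds plus 20 nM camptothecin for at least 48 h at 37 C; viability read as ATP content by CellTiter-Glo luminescence.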
# Active calls of the source: *; ? = inconclusive; · = no result shown. Hits are enriched below; roughly 19% of the tested compounds scored in any of these assays. Unless noted, calls follow the shape of the dose curve; as a rule, active = well fitted curve in the direction sought with a large enough effect; inconclusive = small, poorly fitted or top-dose-only effect, or another doubt; inactive = no such curve, though single readings can be large; an effect the other way counts as inactive or inconclusive. Unless noted, % is scaled to controls: 0 for no effect and ±100 for the full control effect.
SMILES,TDP1 cell noCPT,ELG1 DNA repair,HT1080-NT tox,HT1080 IDH1KD tx,IL1B secr inh,TDP1 cell CPT
COc1ccc(CC(=O)NCc2ccccc2)cc1S(=O)(=O)N1CCOCC1,-28.3%,-7.0%,-2.6%,-0.4%,11.7,-7.2%
CC(C)CN(CC(C)C)C(=O)C1CCCN(S(=O)(=O)c2ccc3c(c2)oc(=O)n3C)C1 (centres undefined),-19.1%,·,·,·,·,-12.6%
CC1(C)N=C(N)NC(Nc2ccccc2)=N1,?,0.7%,8.2µM*,?,19.7,?
CCOC(=O)c1c(NC(=O)c2cc(=O)c3cc(Cl)ccc3o2)sc(C)c1C,-3.2%,·,·,·,·,7.3%
CCOC(=O)N1CCC(NC(=O)CS(=O)(=O)Cc2nc(-c3cccc(Cl)c3)oc2C)CC1,-22.3%,14.6µM*,-0.3%,5.3%,6.9,-12.9%
CCOC(=O)c1cc(-c2ccccc2)n(CC(=O)Nc2ccc(OC)cc2OC)c1C,?,·,·,·,·,16.4µM*
C[C@@H]1CCCCO[C@H](CN(C)C(=O)Nc2ccc(C(F)(F)F)cc2)[C@@H](C)CN([C@H](C)CO)C(=O)c2cc(NC(=O)c3ccncc3)ccc2O1,14.6µM*,·,-12.7%,-6.1%,-15.7,20.6µM*
Cc1[nH]c2ccccc2c1C(=O)CSc1ccc(Cl)cc1,?,11.2%,-0.3%,-19.4%,-16.3,23.1µM*
Cc1ccc(C)c(N2CCN(C3(c4ccccc4)C(=O)c4ccccc4C3=O)CC2)c1,-23.1%,·,·,·,·,-9.9%
COc1ccc(CC(=O)N/N=C(\C)c2cccc(NC(=O)C3CC3)c2)cc1,24.5%,-19.0%,1.7%,0.7%,-11.4,-25.8%
CC(C)n1ncc2c(C(=O)O)cc(C3CC3)nc21,3.9%,-2.5%,11.0%,5.4%,0.7,?
CC1=NN(c2nc(-c3ccc(C)cc3)cs2)C(=O)C1N=Nc1cccc(O)c1 (centres undefined),16.4µM*,-15.4%,-7.8%,-10.5%,32.1,?
N#C/C(=N\Nc1ccc(F)cc1)C(=O)C1CC1,-26.5%,?,-10.3%,-10.4%,16.0,?
COc1ccccc1-c1csc(C(O)c2ccccc2)n1 (centres undefined),?,·,28.1%,10.0%,-3.6,23.1µM*
O=C(NCc1cccc(F)c1)c1ccc(CN2CC(=O)N3CCCCC3C2=O)cc1 (centres undefined),-6.2%,·,·,·,·,-9.0%
c1ccc(C[n+]2cccc(-c3ccccc3)c2)cc1,8.2µM*,-26.7%,1.0%,-6.5%,38.9,8.2µM*
CCOC(=O)Cn1nc(C)n(-c2c(C)cccc2C)c1=O,4.0%,-0.5%,8.9%,1.8%,-62.3*,14.4%
COC(=O)c1ccc(C(C(=O)NC2CCCCC2)N(C(=O)Cc2cccs2)C2CC2)cc1 (centres undefined),10.3µM*,-6.0%,3.9%,2.7%,20.9,8.2µM*
CC(=O)[C@H](CC(C)C)NC(=O)[C@@H](CC(C)C)NC(=O)[C@H](CC(C)C)NC(=O)OCc1ccccc1,0.188µM*,·,·,·,·,0.15µM*
COC(=O)/C=C/c1ccc(C(=O)NCC(=O)N[C@@H](CCC(=O)OC)C(=O)N[C@@H](CC(C)C)C(N)=O)cc1,1.5%,·,·,·,·,-8.1%
CCCN1CCN(C(=O)CN2C(=O)COc3ccc(S(=O)(=O)N(CC)CC)cc32)CC1,16.3%,22.0%,5.7%,15.0%,26.9,-15.1%
Cc1ccc(NC(=O)c2ccc3nc[nH]c3c2)nc1,18.4µM*,10.7%,-14.2%,?,8.4,23.1µM*
O=C(NCCc1ccccc1)c1ccc(CSc2nc3cccnc3n2Cc2ccccc2F)cc1,9.2µM*,·,·,·,·,?
CC(=O)Nc1nc(C)c(-c2csc(Nc3cccc([N+](=O)[O-])c3)n2)s1,5.17µM*,2.91µM*,?,?,-50.5*,8.2µM*
O=C(OCCN(C1=NS(=O)(=O)c2ccccc21)c1ccccc1Cl)c1ccc(Cl)cc1,?,-14.3%,-16.4%,0.3%,13.7,18.4µM*
SMILES,TDP1 cell noCPT,ELG1 DNA repair,HT1080-NT tox,HT1080 IDH1KD tx,IL1B secr inh,TDP1 cell CPT
CCCCCCn1c(=O)n2n(c1=O)C[C@]1(OC(=O)NC3CCCC3)CN(S(=O)(=O)c3ccc(C)cc3)C[C@]1(O)C2,23.1µM*,·,?,?,-10.8,?
COc1ccc(S(=O)(=O)N(C)C)cc1NCC(=O)Nc1ccc(Br)cc1F,29.1µM*,?,-5.0%,-13.5%,?,13µM*
Cc1nn(-c2ccccc2)c2c1C(c1ccccc1)C(C#N)=C(N)O2 (centres undefined),?,14.8%,6.5%,6.7%,12.8,?
COc1ccccc1N1CCN(C(=O)CN(CCc2ccccc2)S(C)(=O)=O)CC1,10µM*,?,3.5%,13.0%,0.7,?
COC(=O)C1=C(C)NC(=O)/C1=C\c1ccco1,-2.8%,-2.4%,-0.5%,1.5%,-8.0,-15.5%
Cc1ccc(NC(=O)CSc2nc3c([nH]c4ccccc43)c(=O)n2C)cc1,8.2µM*,?,-1.3%,-2.6%,36.8,13µM*
Cc1ccc2nc(-c3cccnc3)cc(C(=O)N3CCN(c4ccc([N+](=O)[O-])cc4)CC3)c2c1,18.4µM*,?,-0.1%,1.8%,9.8,16.4µM*
CC(C)Cn1nc(NC(=O)C(C)(C)C)c2cc3ccccc3nc21,?,-0.5%,-4.1%,-9.8%,85.8,?
Nc1c(C(=O)c2ccccc2)sc(Nc2ccccc2)c1S(=O)(=O)c1ccccc1,?,?,-3.0%,-21.9%,-3.1,?
CC1(C)C2CCC1(C)C(OCCNCCOC(=O)Nc1ccccc1)C2 (centres undefined),?,-8.2%,?,?,?,?
COc1ccc(C(c2nnnn2C(C)C)N2CCN(C(=O)c3ccco3)CC2)cc1 (centres undefined),-6.0%,20.2%,7.0%,8.8%,-12.1,5.2%
CCCNC(=O)C1(C)CCCN(C(=O)c2ccc3ccccc3c2)C1 (centres undefined),?,·,?,16.5%,9.5,-18.8%
COc1ccc(Cl)cc1NC(=O)CN(C)C(=O)c1n[nH]c2ccccc12,?,8.2µM*,-29.3%,-9.8%,7.6,2.4%
Cc1ccc(C)c(S(=O)(=O)N2CCC(c3nc4c(nnn4Cc4ccc(F)cc4)c(=O)[nH]3)CC2)c1,?,?,-21.9%,-19.3%,28.1,?
O=C(CN1C(=O)c2ccccc2S1(=O)=O)Nc1cccc(S(=O)(=O)N2CCCCC2)c1,18.4µM*,-5.5%,-1.2%,-7.0%,29.2,?
